Results reported in PubChem BioAssay.
Unmarked numbers belong to inactive results. Activity calls are given as the source filed them. No rule for the calls is given here.

biological target: L-lactate dehydrogenase (Plasmodium falciparum (isolate CDC / Honduras)) (UniProt Q27743); test: PfLDH activity inhibition – cell lysate, 3D7 strain, counter-screen for P. falciparum growth inhibition project (AID 2304);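 also: 0% = vehicle and 100% = reference inhibitor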; details: P. falciparum 3D7 crude extract, LDH APAD/NBT absorbance; at 2 µM; hits give high values
Sequence (Q27743 whole entry, looked up): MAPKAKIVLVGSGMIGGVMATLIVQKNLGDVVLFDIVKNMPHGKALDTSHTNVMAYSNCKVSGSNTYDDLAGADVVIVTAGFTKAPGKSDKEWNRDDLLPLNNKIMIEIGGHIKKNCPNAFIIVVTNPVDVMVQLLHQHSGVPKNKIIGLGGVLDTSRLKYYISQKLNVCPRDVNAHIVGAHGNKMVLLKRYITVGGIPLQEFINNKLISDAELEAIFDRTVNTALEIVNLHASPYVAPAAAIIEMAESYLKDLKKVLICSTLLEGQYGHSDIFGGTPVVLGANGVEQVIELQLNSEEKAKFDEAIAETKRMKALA

SMILES | inhibition [%]
O=C(Nc1ccc(-c2ccc(-c3nc4ccccc4[nH]3)cc2)cc1)Nc1ccc(Cl)c(Cl)c1 | 4
O=C(Nc1cccc(Cl)c1)OC1CCCN2CCCCC12 (stereo not given) | 1
CCC(C)C(COC(=O)c1cc(OC)c(OC)c(OC)c1)N(C)CCN(C)C(COC(=O)c1cc(OC)c(OC)c(OC)c1)C(C)CC (stereo not given) | 3
COc1ccc(N2CCN(CCCCNCc3ccc(NC(=O)c4cc(Cl)cc(Cl)c4)cc3)CC2)c(OC)c1 | 0
O=C(C=Cc1ccc(Cl)c(Cl)c1)NCCCCCN1CCC(CCCNC(=O)/C=C/c2ccccc2)CC1 | -9
CCOc1ccc(CCCON2C(N)=NC(N)=NC2(C)C)cc1 | 0
CNCc1ccc(CN(C)c2nc(N)c3cc(OC)c(OC)cc3n2)cc1 | 5
COc1ccc2nccc([C@@H](O)CN3CCC(NCc4ccc5c(c4)NC(=O)C(C)S5)CC3)c2c1 (stereo not given in full) | 2
N#Cc1ccc2nc(-c3cc(-c4cccc(F)c4)cnc3N)[nH]c2c1 | 5
O=C(Nc1ccc(S(=O)(=O)N2CCCC2)cc1)c1cc(-c2cccnc2)nc2ccc(Cl)cc12 | -6
Cn1nc2ccc3ccccc3c2nc1=N | -4
CN(CCc1ccccn1)Cc1ccc(-c2ccc(-c3nc4ccccc4[nH]3)s2)cc1 | 6
O=C(COc1ccccc1)NC1CCN(c2ccnc3cc(Cl)ccc23)C1 (stereo not given) | -5
O=C(Cc1ccc(Cl)cc1)Nc1cc(Cl)ccc1Cn1cnc(N2CCNCC2)cc1=O | -4
COc1ccccc1-c1nc2nc(N)nc(N)c2nc1-c1ccccc1OC | 1
CCC(=O)c1ccc(-c2ccc(=O)n(CC(=O)N(CCN(CC)CC)Cc3ccc(-c4ccc(C(F)(F)F)cc4)cc3)n2)cc1 | -7
CC(=O)Nc1ccc(C2NC(=O)NC(c3ccccc3)=C2c2nc3ccccc3s2)cc1 (stereo not given) | 3
Cc1cccc2[nH]c(-c3ccc(-c4cccc(CNCCCNS(C)(=O)=O)c4)cc3)nc12 | 2
Cc1cccc2[nH]c(-c3ccc(-c4ccc(CNCCNC(=O)c5ccnn5C)cc4)cc3)nc12 | -2
COc1cc(NC(=O)N2CCOC(CCN3CCC(c4ccccc4)CC3)(c3ccc(Cl)c(Cl)c3)C2)cc(OC)c1OC (stereo not given) | -2

SMILES | inhibition [%]
CN1CCN(Cc2ccc(-c3ccc4c(Nc5ccc(F)cc5Cl)ccnc4c3)o2)CC1 | -3
CN1CCN(CCCN(Cc2ccc(-c3ccc(CNC4CCCC4)cc3)cc2)C(=O)CCC2CCCC2)CC1 | 2
N#Cc1cccc(C(=O)Nc2ccc(-c3ccc(CN4CCCC4)cc3)cc2)c1 | -5
C=CCc1cc(C2CCN(CCCCNC(=O)c3ccc(-c4ccc(C#N)cc4)cc3)CC2)c(OCC(N)=O)c2c1CCCC2 | -6
CN(C)Cc1ccc(CN2CCN(CCOc3ccc(-c4ccc(Cl)cc4)cc3)CC2)o1 | -1
COc1ccc2nccc([C@@H](O)CN3CCC(NCc4ccc5c(c4)NC(=O)CS5)CC3)c2c1 | -1
O=C(c1ccc([N+](=O)[O-])o1)N1CCN(c2nc3c(F)cc(F)cc3s2)CC1 | -4
CC1(C)C[C@@H]2C[C@@](C)(CN2C(=O)c2cc(C(C)(C)C)nn2Cc2ccccc2)C1 | 0
CCCCCCCNCc1c(O)ccc2c(CNCCCCCCC)c(O)ccc12 | -3
COc1cc2c(cc1OC)CN(CCCCNC(=O)c1ccc(NC(=O)c3cc(Cl)cc(Cl)c3)cc1)CC2 | -6
COc1c(OC)c(OC)c2ccccc2c1CNCCCCCCNCc1c(OC)c(OC)c(OC)c2ccccc12 | 3
Oc1ccccc1CN1CCC2(CCCN(Cc3ccccc3F)C2)C1 (stereo not given) | -2
CC(C)C(=O)NC(Nc1ccc([N+](=O)[O-])cc1)C(Cl)(Cl)Cl (stereo not given) | -6
Fc1ccc2nc(-c3ccc(-c4cccc(CN5CCN(c6ccncc6)CC5)c4)cc3)[nH]c2c1 | -3
O=C(NC1CCCCN(Cc2ccc3c(c2)OCCO3)C1)c1cc(-c2ccccc2F)cs1 (stereo not given) | 1
CN(C)c1cc(NC(=O)Nc2ccccc2)c2ccccc2n1 | -5
CCc1c(CCNCCCCCCNCCc2ccc(OC)c(OC)c2C)ccc(OC)c1OC | 5
CC(C)c1ccc(NC(=O)Nc2ccc(CCNCCCc3ccccc3)cc2)cc1 | 1
CCOc1ccc(NC(=O)c2cccc(CN3CCCN(Cc4cccc(O)c4)CC3)c2)cc1 | 0
CN(C)CCCOc1ccc(CN2CC[C@H](NC(=O)c3ccc(Cl)c(Cl)c3)C2)cc1Cl | 1

test system: not listed separately; test: inhibition of 3D7 malaria parasite growth – strain 3D7 (AID 2306);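 also: 0% = DMSO wells and 100% = chloroquine plus artemisinin control wells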; details: P. falciparum 3D7 erythrocytic growth, LDH absorbance, 72 h; at 2 µM; hits give high values

SMILES | growth inhibition
O=C(Nc1ccc(-c2ccc(-c3nc4ccccc4[nH]3)cc2)cc1)Nc1ccc(Cl)c(Cl)c1 | 102% (active)
O=C(Nc1cccc(Cl)c1)OC1CCCN2CCCCC12 (stereo not given) | 85% (active)
CCC(C)C(COC(=O)c1cc(OC)c(OC)c(OC)c1)N(C)CCN(C)C(COC(=O)c1cc(OC)c(OC)c(OC)c1)C(C)CC (stereo not given) | 84% (active)
COc1ccc(N2CCN(CCCCNCc3ccc(NC(=O)c4cc(Cl)cc(Cl)c4)cc3)CC2)c(OC)c1 | 100% (active)
O=C(C=Cc1ccc(Cl)c(Cl)c1)NCCCCCN1CCC(CCCNC(=O)/C=C/c2ccccc2)CC1 | 96% (active)
CCOc1ccc(CCCON2C(N)=NC(N)=NC2(C)C)cc1 | 93% (active)
CNCc1ccc(CN(C)c2nc(N)c3cc(OC)c(OC)cc3n2)cc1 | 96% (active)
COc1ccc2nccc([C@@H](O)CN3CCC(NCc4ccc5c(c4)NC(=O)C(C)S5)CC3)c2c1 (stereo not given in full) | 99% (active)
N#Cc1ccc2nc(-c3cc(-c4cccc(F)c4)cnc3N)[nH]c2c1 | 100% (active)
O=C(Nc1ccc(S(=O)(=O)N2CCCC2)cc1)c1cc(-c2cccnc2)nc2ccc(Cl)cc12 | 97% (active)
Cn1nc2ccc3ccccc3c2nc1=N | 91% (active)
CN(CCc1ccccn1)Cc1ccc(-c2ccc(-c3nc4ccccc4[nH]3)s2)cc1 | 100% (active)
O=C(COc1ccccc1)NC1CCN(c2ccnc3cc(Cl)ccc23)C1 (stereo not given) | 101% (active)
O=C(Cc1ccc(Cl)cc1)Nc1cc(Cl)ccc1Cn1cnc(N2CCNCC2)cc1=O | 97% (active)
COc1ccccc1-c1nc2nc(N)nc(N)c2nc1-c1ccccc1OC | 84% (active)
CCC(=O)c1ccc(-c2ccc(=O)n(CC(=O)N(CCN(CC)CC)Cc3ccc(-c4ccc(C(F)(F)F)cc4)cc3)n2)cc1 | 98% (active)
CC(=O)Nc1ccc(C2NC(=O)NC(c3ccccc3)=C2c2nc3ccccc3s2)cc1 (stereo not given) | 93% (active)
Cc1cccc2[nH]c(-c3ccc(-c4cccc(CNCCCNS(C)(=O)=O)c4)cc3)nc12 | 99% (active)
Cc1cccc2[nH]c(-c3ccc(-c4ccc(CNCCNC(=O)c5ccnn5C)cc4)cc3)nc12 | 102% (active)
COc1cc(NC(=O)N2CCOC(CCN3CCC(c4ccccc4)CC3)(c3ccc(Cl)c(Cl)c3)C2)cc(OC)c1OC (stereo not given) | 93% (active)

SMILES | growth inhibition
CN1CCN(Cc2ccc(-c3ccc4c(Nc5ccc(F)cc5Cl)ccnc4c3)o2)CC1 | 100% (active)
CN1CCN(CCCN(Cc2ccc(-c3ccc(CNC4CCCC4)cc3)cc2)C(=O)CCC2CCCC2)CC1 | 98% (active)
N#Cc1cccc(C(=O)Nc2ccc(-c3ccc(CN4CCCC4)cc3)cc2)c1 | 92% (active)
C=CCc1cc(C2CCN(CCCCNC(=O)c3ccc(-c4ccc(C#N)cc4)cc3)CC2)c(OCC(N)=O)c2c1CCCC2 | 101% (active)
CN(C)Cc1ccc(CN2CCN(CCOc3ccc(-c4ccc(Cl)cc4)cc3)CC2)o1 | 90% (active)
COc1ccc2nccc([C@@H](O)CN3CCC(NCc4ccc5c(c4)NC(=O)CS5)CC3)c2c1 | 102% (active)
O=C(c1ccc([N+](=O)[O-])o1)N1CCN(c2nc3c(F)cc(F)cc3s2)CC1 | 93% (active)
CC1(C)C[C@@H]2C[C@@](C)(CN2C(=O)c2cc(C(C)(C)C)nn2Cc2ccccc2)C1 | 86% (active)
CCCCCCCNCc1c(O)ccc2c(CNCCCCCCC)c(O)ccc12 | 100% (active)
COc1cc2c(cc1OC)CN(CCCCNC(=O)c1ccc(NC(=O)c3cc(Cl)cc(Cl)c3)cc1)CC2 | 99% (active)
COc1c(OC)c(OC)c2ccccc2c1CNCCCCCCNCc1c(OC)c(OC)c(OC)c2ccccc12 | 100% (active)
Oc1ccccc1CN1CCC2(CCCN(Cc3ccccc3F)C2)C1 (stereo not given) | 98% (active)
CC(C)C(=O)NC(Nc1ccc([N+](=O)[O-])cc1)C(Cl)(Cl)Cl (stereo not given) | 97% (active)
Fc1ccc2nc(-c3ccc(-c4cccc(CN5CCN(c6ccncc6)CC5)c4)cc3)[nH]c2c1 | 100% (active)
O=C(NC1CCCCN(Cc2ccc3c(c2)OCCO3)C1)c1cc(-c2ccccc2F)cs1 (stereo not given) | 92% (active)
CN(C)c1cc(NC(=O)Nc2ccccc2)c2ccccc2n1 | 101% (active)
CCc1c(CCNCCCCCCNCCc2ccc(OC)c(OC)c2C)ccc(OC)c1OC | 98% (active)
CC(C)c1ccc(NC(=O)Nc2ccc(CCNCCCc3ccccc3)cc2)cc1 | 101% (active)
CCOc1ccc(NC(=O)c2cccc(CN3CCCN(Cc4cccc(O)c4)CC3)c2)cc1 | 95% (active)
CN(C)CCCOc1ccc(CN2CC[C@H](NC(=O)c3ccc(Cl)c(Cl)c3)C2)cc1Cl | 100% (active)
